Here are results for 18 compounds from PubChem BioAssay (NCATS).

A number with no mark means an inactive call. Records with an inconclusive call do not appear. The source made the active and inactive calls. Unless noted, calls come from the whole dose curve; as a rule, active = well fitted curve in the direction sought with a large enough effect; inconclusive = small, poorly fitted or top-dose-only effect, or another doubt; inactive = no such curve, though single readings can be large; an effect the other way counts as inactive or inconclusive.

In one assay the test system is Hek293T. Put plainly: Primary qHTS to identify gynecologic anti-cancer compounds using libraries of approved drugs and bioactive compounds (AID 1345084). Note: nearly all actives have a fitted effect of over 55% in size. Note: potency is the fitted concentration of half-maximal effect. Conditions: Gynecologic cancer cell panel viability, ATPlite luminescence, 48 h, control line for the selectivity index; series mostly up to 57.5 µM. An outline of the steps: (§1)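 Cytotoxicity screen measuring ATP content by luciferase luminescence. Each compound is applied at five concentrations for 48 h at 37 C with 5% CO2.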
Background: qHTS replaces the single test concentration by a dilution series.

Another assay has as its system JEG-3. The description is as above. Conditions: Gynecologic cancer cell panel viability, ATPlite luminescence, 48 h; series mostly up to 57.5 µM. An outline of the steps: as §1
Background: Cellular ATP, detected with luciferase, serves as a proxy for viable cell number.

In the next assay the test system is OV90. The assay is described as above. Conditions: Gynecologic cancer cell panel viability, ATPlite luminescence, 48 h; series mostly up to 57.5 µM. An outline of the steps: as §1
The subject of another assay is PA-1. The assay is described as above. Particulars: Gynecologic cancer cell panel viability, ATPlite luminescence, 48 h; series mostly up to 57.5 µM. The procedure, abridged:
as §1

In the next assay the test system is SKOV3. Described as above. Particulars: Gynecologic cancer cell panel viability, ATPlite luminescence, 48 h; series mostly up to 57.5 µM. The procedure, abridged:
as §1

The next assay relates to Tov-21-G. Described as above. Conditions: Gynecologic cancer cell panel viability, ATPlite luminescence, 48 h; series mostly up to 57.5 µM. An outline of the steps: as §1
The test system of a further assay is Tov112D. The description is as above. Conditions: Gynecologic cancer cell panel viability, ATPlite luminescence, 48 h; series mostly up to 57.5 µM. An outline of the steps: as §1
Assay [1] is described as follows: Drug repurposing screens with cells derived from glioblastoma tumor samples (AID 1345199). For activity, negative = cell killing: % is set by controls: 0 for no effect and ±100 for the full control effect. Note: nearly all actives have a fitted effect of over 40% in size. Note: potency is the fitted concentration of half-maximal effect. Conditions: GBM patient neurospheres viability, ATP luminescence, 48 h. An outline of the steps: (§2)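 Four patient lines of CD133+ GBM neurospheres were screened at several concentrations; hits were retested in those lines plus three slower-growing GBM lines, using 48-hour treatment and ATP-based viability.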

Another assay deals with astro. The description is as above. Conditions: viability, ATP luminescence, 48 h; series mostly up to 45.9 µM. The procedure, abridged: as §2
In assay [2] the target is Nuclear receptor subfamily 1 group I member 2 (Rattus norvegicus) (UniProt Q9R1A7). The assay can be described thus: qHTS assay for small molecule activators of the rat pregnane X receptor (rPXR) signaling pathway (AID 651751; call rule not given here; note: 0% is about no effect). Conditions: rPXR reporter cells, luciferase (One-Glo), 24 h.
Assay [3] can be described thus: qHTS assay for small molecule activators of the human pregnane X receptor (PXR) signaling pathway (AID 720659; call rule not given here; note: 0% is about no effect).
[4] abbreviates: at 45.9 µM (top of the series), tumour line B.
[5] abbreviates: at 45.9 µM (top of the series), tumour line D.
The mark [6] stands for this setting: at 46.1 µM (top of the series), tumour line C.

Sequence of Nuclear receptor subfamily 1 group I member 2 (Rattus norvegicus) (Q9R1A7 whole entry, looked up): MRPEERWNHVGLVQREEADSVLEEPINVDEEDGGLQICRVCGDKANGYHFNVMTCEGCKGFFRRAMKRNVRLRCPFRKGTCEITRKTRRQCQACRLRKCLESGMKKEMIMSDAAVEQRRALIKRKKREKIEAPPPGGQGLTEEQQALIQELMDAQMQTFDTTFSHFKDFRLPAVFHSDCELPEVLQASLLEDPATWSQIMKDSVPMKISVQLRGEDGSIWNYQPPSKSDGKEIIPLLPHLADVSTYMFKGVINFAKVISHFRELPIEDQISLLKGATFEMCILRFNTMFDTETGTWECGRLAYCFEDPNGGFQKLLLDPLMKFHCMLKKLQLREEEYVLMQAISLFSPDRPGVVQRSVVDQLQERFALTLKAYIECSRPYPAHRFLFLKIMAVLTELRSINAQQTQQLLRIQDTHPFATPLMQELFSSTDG

With `CCCCCCCCOc1ccc(C(=O)c2ccccc2)c(O)c1`, the Potency entry in the assay with Hek293T, in the assay with JEG-3, with OV90, in the assay on PA-1, in the assay with SKOV3 and with Tov-21-G was “inactive” throughout. Moreover, the Potency entry with Tov112D and with astro was “inactive” each time. Also, the activity, negative = cell killing is -18.7% in assay [1] (setting [4]), -9.16% in [1] (setting [5]) and -24.6% in [1] (setting [6]). Also, in [2], the max response is -1.61%. For the same compound, the outcome in assay [3] was inactive.
For `Cc1cccc(C)c1NC(=O)CN1CCCC1`, the Potency result in the assay on Hek293T, with JEG-3, in the assay with OV90, in the assay with PA-1, in the assay with SKOV3 and in the assay with Tov-21-G was “inactive” each time. The Potency entry in the assay with Tov112D and with astro was “inactive” throughout. In addition, the activity, negative = cell killing was -9.15% in assay [1] (setting [4]), 5.92% in [1] (setting [5]) and -8.15% in assay [1] (setting [6]).
Regarding `CC(C)[N+](C)(C)CC(O)COc1cccc2ccccc12` (stereo unspecified), the Potency entry with Hek293T, in the assay with JEG-3, with OV90, in the assay on PA-1, in the assay on SKOV3 and in the assay on Tov-21-G was “inactive” each time. In addition, the Potency result in the assay on Tov112D and in the assay with astro was “inactive” in each case. For the same compound, the activity, negative = cell killing was -19.8% in assay [1] (setting [4]), -17.5% in assay [1] (setting [5]) and -27.6% in assay [1] (setting [6]).
With `CCOC(=O)c1ccc(N)cc1`, the Potency entry with Hek293T, in the assay on JEG-3, in the assay on OV90, in the assay on PA-1, with SKOV3 and in the assay with Tov-21-G was “inactive” in each case. For the same compound, the Potency result in the assay on Tov112D and with astro was “inactive” each time. In addition, the activity, negative = cell killing in assay [1] (at 21.2 µM (top of the series), tumour line D) was -25.1%. In addition, the Potency in assay [1] (tumour line B) is 14.1 µM (active).
Turning to `O=C(O)C1(C(=O)O)CCC1.[NH2-].[NH2-].[Pt+2]`, the Potency result with Hek293T, with JEG-3, with OV90, in the assay on PA-1, with SKOV3 and in the assay with Tov-21-G was “inactive” throughout. In addition, the Potency entry in the assay with Tov112D and with astro was “inactive” in each case. For the same compound, the activity, negative = cell killing in [1] (setting [4]) is -20.6%; in assay [1] (setting [5]) it was -8.04%; in assay [1] (setting [6]), -13.1%.
As for `CCCCN1C[C@H](O)[C@@H](O)[C@H](O)[C@H]1CO`, the Potency entry in the assay on Hek293T, in the assay with JEG-3, in the assay with OV90, with PA-1, in the assay on SKOV3 and with Tov-21-G was “inactive” each time. Also, the Potency entry in the assay on Tov112D and in the assay with astro was “inactive” each time. The activity, negative = cell killing in assay [1] (setting [4]) was -11.2%; in [1] (setting [5]) it was -2.4%; in [1] (setting [6]), -21.4%.
For `CCCCCCCC/C=C\CCCCCCCCN`, the Potency entry with Hek293T, in the assay with JEG-3, in the assay with OV90, in the assay on PA-1, with SKOV3 and in the assay with Tov-21-G was “inactive” each time. The Potency result with Tov112D and with astro was “inactive” each time. The activity, negative = cell killing in assay [1] (setting [4]) is -5.85%; in assay [1] (setting [5]), -1.47%; in [1] (setting [6]), -19.7%. Further, the max response in [2] is 3.35%. In addition, in assay [3], the call was inactive.
As to `O=C(O)c1ccc(S(=O)(=O)N(Cl)Cl)cc1`, the Potency entry in the assay on Hek293T, in the assay on JEG-3, in the assay on OV90, with PA-1, in the assay on SKOV3 and in the assay on Tov-21-G was “inactive” throughout. In addition, the Potency entry in the assay on Tov112D and in the assay with astro was “inactive” throughout. Further, the activity, negative = cell killing in assay [1] (setting [4]) was -12%; in assay [1] (setting [5]) it was -8.56%; in [1] (setting [6]), -26.9%. For the same compound, in assay [2], the max response is 3.23%. Further, in assay [3], the result was inactive.
In the case of `CCC(C(=O)OCCOCCN(CC)CC)c1ccccc1` (stereo unspecified), the Potency result in the assay with Hek293T, in the assay on JEG-3, in the assay with OV90, with PA-1, in the assay on SKOV3 and in the assay with Tov-21-G was “inactive” each time. Further, the Potency result with Tov112D and in the assay with astro was “inactive” in each case. Further, the activity, negative = cell killing in assay [1] (setting [6]) was -29.9%. Moreover, in assay [1] (tumour line A), the Potency was 14.1 µM (active).
As for `COc1cc(C(=O)N2CCCCCCC2)cc(OC)c1OC`, the Potency entry in the assay on Hek293T, in the assay on JEG-3, in the assay with OV90, in the assay with PA-1, in the assay on SKOV3 and with Tov-21-G was “inactive” in each case. The Potency entry in the assay on Tov112D and with astro was “inactive” in each case. Moreover, the activity, negative = cell killing was -16.1% in assay [1] (setting [4]) and -20.1% in [1] (setting [5]).
On to `C#C[C@]1(O)CC[C@H]2[C@@H]3[C@H](C)CC4=C(CCC(=O)C4)[C@H]3CC[C@@]21C`, for which the Potency result with Hek293T, with JEG-3, in the assay with OV90, in the assay with PA-1, with SKOV3 and with Tov-21-G was “inactive” each time. Besides, the Potency entry in the assay on Tov112D and with astro was “inactive” each time. Moreover, the activity, negative = cell killing in assay [1] (setting [4]) was -14.2%. The Potency in assay [1] (tumour line A) is 31.6 µM (active).
With `CC(C)CCCC(C)N` (stereo unspecified), the Potency result in the assay with Hek293T, in the assay on JEG-3, in the assay on OV90, in the assay with PA-1, in the assay on SKOV3 and in the assay on Tov-21-G was “inactive” throughout. In addition, the Potency entry with astro was “inactive”. Besides, the activity, negative = cell killing in [1] (setting [4]) is -9.11%; in assay [1] (setting [5]) it was -4%; in [1] (at 46 µM (top of the series), tumour line A), -26.4%; in [1] (setting [6]), -27%.
With `O=C(N/N=C/c1ccc([N+](=O)[O-])o1)c1ccc(O)cc1`, the Potency with Hek293T is 25.1 µM (active); with OV90, 22.4 µM (active); with PA-1, 20 µM (active); in the assay with SKOV3, 14.1 µM (active). Further, the Potency result in the assay with JEG-3 and in the assay on astro was “inactive” each time.
As to `CCCCCCCCCCC[C@@H](C[C@@H]1OC(=O)[C@H]1CCCCCC)OC(=O)[C@H](CC(C)C)NC=O`, the Potency entry with Hek293T, in the assay with JEG-3, with OV90, with PA-1, in the assay on SKOV3 and in the assay with Tov-21-G was “inactive” in each case. The Potency result in the assay with Tov112D was “inactive”. For the same compound, the activity, negative = cell killing in [1] (setting [5]) was -23%. Besides, the Potency was 10 µM (active) in assay [1] (tumour line A) and 22.4 µM (active) in the assay on astro.
Regarding `C[C@]12CCC(=O)C=C1C=C[C@@H]1[C@@H]2CC[C@@]2(C)[C@H]1CC[C@@]21CCC(=O)O1`, the Potency entry with Hek293T, in the assay on JEG-3, in the assay on OV90, in the assay on PA-1, in the assay with SKOV3 and in the assay on Tov-21-G was “inactive” in each case. In addition, the Potency entry with Tov112D and with astro was “inactive” in each case. Besides, the activity, negative = cell killing in assay [1] (setting [4]) was -20%.
Consider `Cl/C(=C\n1cncn1)c1ccc(Cl)cc1Cl`, for which the Potency result in the assay with Hek293T, in the assay on JEG-3, in the assay on OV90, in the assay with PA-1, in the assay with SKOV3 and in the assay on Tov-21-G was “inactive” each time. Besides, the Potency result in the assay on Tov112D and in the assay on astro was “inactive” each time. Moreover, the activity, negative = cell killing is -7.02% in [1] (setting [4]), -2.18% in assay [1] (setting [5]) and -23.5% in assay [1] (setting [6]).
In the case of `CN1CCN(c2c(F)cc3c(=O)c(C(=O)O)cn4c3c2SCC4)CC1`, the Potency entry in the assay on Hek293T, in the assay with JEG-3, with OV90, in the assay on PA-1, in the assay with SKOV3 and in the assay with Tov-21-G was “inactive” in each case. The Potency result in the assay with Tov112D and in the assay with astro was “inactive” each time. For the same compound, the activity, negative = cell killing in assay [1] (setting [4]) is -10.6%; in assay [1] (setting [6]) it was -19.6%.
In the case of `Cc1cccc(C)c1NC(=O)c1ccccc1C(=O)O`, the Potency result in the assay on Hek293T, in the assay on JEG-3, in the assay with OV90, with PA-1, in the assay on SKOV3 and with Tov-21-G was “inactive” throughout. Besides, the Potency result in the assay on Tov112D and in the assay with astro was “inactive” in each case. The results for the activity, negative = cell killing in assay [1] (setting [4]), in assay [1] (setting [5]) and in assay [1] (setting [6]) were -1.45%, -18.5% and -17.8%, respectively.
